The values that follow come from the supplement of paper PMC11417369.

Whole data set: some 25,000 sequences, median “ln(normalized median fluorescence intensity)” near 6.7, cut for the highest 2% near 10. The list comes from a sample in which the highest values are over-represented; it also holds similar and randomly drawn sequences.

In this assay the test system is PfHDP1 homeodomain (GST-tagged). The assay can be described thus: gcPBM binding intensity (ln(normalized median fluorescence intensity)); higher = stronger DNA binding. Put shortly: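 An Agilent 4 × 180k array carrying primer-extended double-stranded 36-bp intergenic genomic probes and negative controls received GST-tagged P. falciparum DNA-binding domains expressed in E. coli, about 25 μg on average, for 1 h. The binding buffer contained 1× PBS, 1% milk, 0.2 mg/ml BSA, 0.5% salmon testes DNA and 0.03% Triton X-100. Binding intensity is the top Masliner-normalised natural-log median intensity across replicate spots of either probe orientation, read after Alexa488 anti-GST antibody staining and a 488 nm scan.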
Turning to “GTAAAATTTCGGATTTGTACACATGGCTATGAAAAA [XGTACX_site939]”, the “gcPBM binding intensity (ln)” value amounted to 6.57.

With “ATGTCAAACATTTGCACACAAAAAAATAAAAATTAA [CACACA_site692]”, the “gcPBM binding intensity (ln)” value came to 10.6.

On to “TGCATAATTAAAAATGGTACACTGTATTTATAATAT [XGTACX_site1575]”, for which the “gcPBM binding intensity (ln)” value was 6.38.

With “TGAATATTTATACATGCACACTAAAATAAAGAATCT [CACACA_site5351]”, the “gcPBM binding intensity (ln)” value worked out at 8.07.

Take “AAAAATTAAATAAATTTACACACTAATAATTACATA [CACACA_site8260]”: the “gcPBM binding intensity (ln)” value turned out to be 6.3.

“TCCCTTAATTTTGTGTGTACATATAATATATTTTTA [XGTACX_site2789]”: the “gcPBM binding intensity (ln)” value turned out to be 6.76.

Take “ACATATAAATGATATGTACACACATTTATATATATA [CACACA_site9152]”: the “gcPBM binding intensity (ln)” value amounted to 7.4.

Regarding “AATATAATATAATGCACACATAAAAAAAAAATCAAA [CACACA_site122]”, the “gcPBM binding intensity (ln)” value was 11.

Turning to “AAATAATAAATTATAACACACATATATATATATATA [CACACA_site4045]”, the “gcPBM binding intensity (ln)” value turned out to be 9.33.

For the sequence “GAGATTTATTTATGTGCACACTAGAACAATTGGATC [CACACA_site2090]”, the “gcPBM binding intensity (ln)” value was determined as 10.5.

Turning to “AATCTAATATAATGCACACATAAAAAAAAATCAAAC [CACACA_site3633]”, the “gcPBM binding intensity (ln)” value worked out at 10.7.

For “TCTTTAACAAGTTAAACACACATACCTATATACATA [CACACA_site7237]”, the “gcPBM binding intensity (ln)” value is 6.47.

Take “TTAATTTATTTATGCACACATATATAATTACCCATA [CACACA_site682]”: the “gcPBM binding intensity (ln)” value worked out at 10.7.

Take “AATAATTTTTTAAACACACACACATATATATATATA [CACACA_site95]”: the “gcPBM binding intensity (ln)” value was 9.08.

For the sequence “ATTTACATTATATTGAATATGCCATATTATATTATT [CACACA_negctrl_site811]”, the “gcPBM binding intensity (ln)” value turned out to be 6.59.

As for “AAAAAATATATTTGCACACTCAAAAAAAAAAAAAAA [CACACA_site859]”, the “gcPBM binding intensity (ln)” value was 10.3.

Regarding “CATATAGATTTGTTCACACACACACTAAAAAAAAAA [CACACA_site7212]”, the “gcPBM binding intensity (ln)” value is 6.7.

Turning to “TTAACCTTTTGATATTGTACCCATAATCTAATACAA [XGTACX_site769]”, the “gcPBM binding intensity (ln)” value turned out to be 6.47.

On to “ATTAAAAATTCAATTGCACACGCACATATTTTAATA [CACACA_site8618]”, for which the “gcPBM binding intensity (ln)” value came out at 9.92.

Take “AACAATAAATTATTATGTACACATATATTATATATA [XGTACX_site4629]”: the “gcPBM binding intensity (ln)” value came to 6.47.

As to “TTTTTATATTTCAACATATCACAATTTTATATATCT [CACACA_negctrl_site178]”, the “gcPBM binding intensity (ln)” value is 6.43.

As for ATATATATATAATAAGTGCAAAAAAAAGAAAAAAAT, the “gcPBM binding intensity (ln)” value came out at 9.3.

Turning to “TATAAATACATACATACACACATATATATATATATT [CACACA_site6116]”, the “gcPBM binding intensity (ln)” value was found to be 6.81.

Consider “AATATAAGCAAATACACACACACATATAAATATGTA [CACACA_site7741]”, for which the “gcPBM binding intensity (ln)” value was 7.03.

As to “TTCTCTATAAATGCTGCACACACATTTAATTATTTA [CACACA_site8828]”, the “gcPBM binding intensity (ln)” value amounted to 8.06.

Consider “TTTTAAATAATACATACATGCATATATACACATATA [TGCATGCA_site8]”, for which the “gcPBM binding intensity (ln)” value turned out to be 6.58.

Consider “CACATATATATGTGTGCATGTTGTATTATATATTTA [TGCATGCA_site632]”, for which the “gcPBM binding intensity (ln)” value turned out to be 8.72.

On to “AACCATTTTAAATATGCACACAGATGCACTAACACA [CACACA_site8565]”, for which the “gcPBM binding intensity (ln)” value was determined as 10.5.

As to “TAGTTGCACATGTATACACACAAAAAATATTTTATG [CACACA_site475]”, the “gcPBM binding intensity (ln)” value was 10.4.

As for “GTACACCTATAATATACACACAACAAATATGCACAT [CACACA_site6603]”, the “gcPBM binding intensity (ln)” value turned out to be 10.2.

As to “TAAAGGAAATAAAAAACATGCAAATATGAAATATAT [TGCATGCA_site745]”, the “gcPBM binding intensity (ln)” value was found to be 6.74.

“TATATATCAAAAATATGTACACAGAAATATATATTA [XGTACX_site6997]”: the “gcPBM binding intensity (ln)” value came out at 6.96.

As for “AAAATTAAAAATAACACACACATATATATATTTATA [CACACA_site2776]”, the “gcPBM binding intensity (ln)” value is 6.54.

Take “AATATAATATAATGCACACATAAAAAAAAAAAAATC [CACACA_site1303]”: the “gcPBM binding intensity (ln)” value is 10.6.

Take “TTATAATATTAATGTGCACACAATTAAAATATTATA [CACACA_site2046]”: the “gcPBM binding intensity (ln)” value is 10.7.

With “TTTTTTTTTTATTTTGCACACTTCTAATTTAGTTCT [CACACA_site5828]”, the “gcPBM binding intensity (ln)” value came out at 10.7.

Turning to “AAATATAAAGTGCACACACACAAAAAAAGAAAAAAA [CACACA_site6452]”, the “gcPBM binding intensity (ln)” value came out at 8.92.

In the case of “ATATAAATATATTGCACACACAATTATTATTATTAT [CACACA_site7147]”, the “gcPBM binding intensity (ln)” value amounted to 10.7.

For “TATTATAATATTTATACACACATAATTTTGATAAAT [CACACA_site583]”, the “gcPBM binding intensity (ln)” value came to 6.45.

As for “ATTTAACAACTTCAAACACACAATATAGATTTATAT [CACACA_site7067]”, the “gcPBM binding intensity (ln)” value is 6.6.

Turning to “AATACAAACCAAAAAGTAAATACATCAACATGATCA [CACACA_negctrl_site140]”, the “gcPBM binding intensity (ln)” value came to 6.26.

In the case of “ATAATACATATAGAAGGTACACTATTATTTTCCTGA [XGTACX_site903]”, the “gcPBM binding intensity (ln)” value amounted to 6.13.

For the sequence “AAAAAAAAAAAACACACACACACATACACATACATA [CACACA_site2858]”, the “gcPBM binding intensity (ln)” value was found to be 6.83.

For “ATATTATCCCTATTTGCACACAAGAGTAATTTTTTA [CACACA_site3908]”, the “gcPBM binding intensity (ln)” value was 10.4.

For “AAGTATGTATCACAAAGTACTTAAGCATATATTTAA [XGTACX_site4121]”, the “gcPBM binding intensity (ln)” value was found to be 6.57.

Take “TGTATTATATATACACAAATATTTATGTGTGTGTTT [XGTACX_negctrl_site475]”: the “gcPBM binding intensity (ln)” value was 6.71.

In the case of “ATGACTCTCAAGTTTGCACACATTTATATTTTTTAA [CACACA_site2605]”, the “gcPBM binding intensity (ln)” value turned out to be 10.5.

For “TATTGCACAAAATAATTTTATTATACTTTATGTTAG [TGCATGCA_negctrl_site574]”, the “gcPBM binding intensity (ln)” value came to 10.8.

“TATAATTTAAAATACACACACATATATATAATATAT [CACACA_site2000]”: the “gcPBM binding intensity (ln)” value is 6.76.

On to “TATGTGTATTTATTTGCATGTTGGTTGTATTTTTTC [TGCATGCA_site479]”, for which the “gcPBM binding intensity (ln)” value came out at 6.94.

In the case of “GTTTTATTTATTTCATGTACACAAAAAAGGTTTTAA [XGTACX_site6525]”, the “gcPBM binding intensity (ln)” value came to 6.97.

Regarding “AAATAAAATAATAAAACATGCAAAAATAATGATTTA [TGCATGCA_site415]”, the “gcPBM binding intensity (ln)” value was determined as 6.72.

“ATTATATACATATATGCACACAAAAAAATATATATT [CACACA_site8508]”: the “gcPBM binding intensity (ln)” value worked out at 9.93.

On to “TTTTATTTTTAAAATTGTACATTATTATTGTTATTT [XGTACX_site1439]”, for which the “gcPBM binding intensity (ln)” value came out at 6.3.

Take TACCCTTGCATGTAGGTGCAATTTTTTTTTTTTTTT: the “gcPBM binding intensity (ln)” value was found to be 9.32.

Regarding “AGTAGTCTGGAGAAGAGTACATAGTATCTGGTAGCT [XGTACX_site2017]”, the “gcPBM binding intensity (ln)” value amounted to 6.4.

Consider “AAATGTGTTAATGTGCGTACACATATATATAATATT [XGTACX_site2792]”, for which the “gcPBM binding intensity (ln)” value was found to be 6.66.
